Test systems include NCI/ADR-RES ovarian; T-47D breast; BT-549 breast; MDA-MB-435 melanoma; SW-620 colon; MCF7 breast; HCT-116 colon; HCC-2998 colon; KM12 colon.
Test in all cases: NCI-60 one-dose screen, 48 h (100 = growth as untreated, 0 = no growth, -100 = all killed)
Holding throughout (conditions): 10 µM unless noted

Among the data in PubChem BioAssay (NCI) are growth values, retold here.

The panel holds about 83,000 compounds, 20% with a hit somewhere; the sample as a whole holds those more often.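 Negative percent growth values reflect cell death: -40 means 40% of the cells present at the start died, and -100 means all died.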 Values without a mark were called inactive. Activity calls are given as the source filed them. The calls were made as follows: active = growth percent below 10; inactive = the rest.

For the compound `COc1ccc(NC([Se])=NC23CC4CC(CC(C4)C2)C3)cc1`, the growth in the assay on NCI/ADR-RES ovarian was 1.9% (active); in the assay on T-47D breast, -11.7% (active); with BT-549 breast it was 11.3%; in the assay on MDA-MB-435 melanoma, 20%; with SW-620 colon, 2.24% (active); in the assay with MCF7 breast, 11.4%. The growth in the assay with HCT-116 colon is 1.65% (active); in the assay on HCC-2998 colon, 14.6%; with KM12 colon it was 5.4% (active).

For `Cc1c(C)c([N+](=O)[O-])c(C)c(C)c1[N+](=O)[O-]`, the growth was 107% with NCI/ADR-RES ovarian; 101% in the assay on T-47D breast; 106% in the assay with BT-549 breast; 91.9% in the assay with MDA-MB-435 melanoma; 112% with SW-620 colon; 107% in the assay on MCF7 breast. Besides, the growth in the assay with HCT-116 colon is 115%; in the assay on HCC-2998 colon, 104%; with KM12 colon, 110%.

Turning to `CC1(C)[C@H](O)[C@H](F)C[C@@]2(C)Oc3ccc(C(=O)Nc4ccc5c(c4)NC(=O)C54CCN(CCCCC#N)CC4)cc3C[C@H]12`, the growth with NCI/ADR-RES ovarian was 83.4%; in the assay with T-47D breast, 38.2%; in the assay with BT-549 breast, 32.5%; with MDA-MB-435 melanoma it was 24.8%; with SW-620 colon it was 0.683% (active); in the assay with MCF7 breast, 27.6%. In addition, the growth was 18.5% with HCT-116 colon, 68.5% in the assay on HCC-2998 colon and 22% in the assay with KM12 colon.

Regarding `Cn1cc(-c2csc(-c3cn(CCN4CCOCC4)c4ccc(F)cc34)n2)c2cccnc21`, the growth was 5.84% (active) in the assay on NCI/ADR-RES ovarian; -17.7% (active) in the assay on T-47D breast; 10.8% in the assay on BT-549 breast; 32.2% in the assay with MDA-MB-435 melanoma; 44.9% in the assay with SW-620 colon; 8.93% (active) in the assay with MCF7 breast. For the same compound, the values for the growth in the assay on HCT-116 colon, in the assay on HCC-2998 colon and with KM12 colon were 36.9%, 86.7% and 22.3%, respectively.

Turning to `CC(=O)O[C@H](C[C@H](C(C)C)N(C)C(=O)[C@@H](NC(=O)[C@H]1CCCCN1C)C(C)C)c1nc(C(=O)N[C@@H](Cc2ccccc2)C[C@H](C)C(=O)O)c(C(C)C)s1`, the growth in the assay on NCI/ADR-RES ovarian was 0.688% (active); in the assay with T-47D breast, 44%; in the assay on BT-549 breast, -23.3% (active); in the assay on MDA-MB-435 melanoma, -42% (active); in the assay on SW-620 colon, 27.3%; in the assay on MCF7 breast it was 15.1%. Further, the growth was 3.68% (active) with HCT-116 colon, -2.79% (active) in the assay with HCC-2998 colon and 4.51% (active) in the assay on KM12 colon.

Turning to `CC(C)(C)C(=O)OCOP(=O)(OCOC(=O)C(C)(C)C)C1CCCN(O)C1=O` (configuration not stated), the growth is 1.93% (active) in the assay with NCI/ADR-RES ovarian; 8.21% (active) in the assay with T-47D breast; 4.85% (active) with BT-549 breast; 36.6% in the assay on MDA-MB-435 melanoma; 22.9% in the assay on SW-620 colon; 0.807% (active) with MCF7 breast. The growth with HCT-116 colon is 1.32% (active); in the assay on HCC-2998 colon, 5.6% (active); in the assay with KM12 colon, -3.46% (active).

Turning to `c1ccc(COc2ccc3[nH]cc(CCN(Cc4ccccc4)Cc4ccccc4)c3c2)cc1`, the growth in the assay with NCI/ADR-RES ovarian is 91.4%; with T-47D breast it was 62.9%; in the assay on BT-549 breast, 103%; in the assay with MDA-MB-435 melanoma it was 102%; with SW-620 colon, 90.5%; with MCF7 breast, 79.3%. Also, the growth was 60.3% with HCT-116 colon, 99.7% with HCC-2998 colon and 88% in the assay on KM12 colon.

In the case of `CC(CC1CCCCC1)NCc1ccccc1` (configuration not stated), the growth in the assay with NCI/ADR-RES ovarian is 93.7%; in the assay on T-47D breast it was 102%; with BT-549 breast, 97.7%; in the assay with MDA-MB-435 melanoma it was 103%; with SW-620 colon, 94%; with MCF7 breast it was 96.4%. Also, the growth was 96.6% in the assay on HCT-116 colon, 95.3% with HCC-2998 colon and 101% in the assay on KM12 colon.

Regarding `COc1cc([C@@H]2c3cc4c(cc3[C@H](OC(C)=O)[C@H]3COC(=O)[C@@H]23)OCO4)cc(OC)c1OC`, the growth in the assay with NCI/ADR-RES ovarian is -43% (active); in the assay on T-47D breast it was 99.2%; in the assay with BT-549 breast, 8.82% (active); in the assay on MDA-MB-435 melanoma, -24.4% (active); in the assay with SW-620 colon it was 26.8%; with MCF7 breast it was 13.5%. Further, the figures for the growth in the assay with HCT-116 colon, in the assay on HCC-2998 colon and with KM12 colon were -14.2% (active), -21% (active) and -37.1% (active), respectively.

With `CC(=O)Nc1nc2c(s1)CC[C@@]1(C)C2=CC[C@H]2[C@@H]3CC[C@H](O)[C@@]3(C)CC[C@@H]21`, the growth in the assay with NCI/ADR-RES ovarian is 45.5%; in the assay with T-47D breast it was 82%; with BT-549 breast, 42.6%; with MDA-MB-435 melanoma, 5.93% (active); in the assay with SW-620 colon, 44.8%; in the assay on MCF7 breast, 24.6%. The growth in the assay with HCT-116 colon is 30.3%; in the assay with HCC-2998 colon, 96%; in the assay with KM12 colon, 49.4%.

Turning to `COc1ccc(C2=N[C@@H](Cc3ccccc3)C(=O)Nc3ccsc32)cc1`, the growth in the assay on NCI/ADR-RES ovarian was 28.4%; in the assay with T-47D breast, 61.1%; in the assay with BT-549 breast it was 51.7%; in the assay on MDA-MB-435 melanoma, -15.7% (active); with SW-620 colon, 37.6%; with MCF7 breast, 24.1%. For the same compound, the growth with HCT-116 colon is 27.5%; in the assay with HCC-2998 colon, 81.5%; in the assay on KM12 colon, 39.1%.

On to `Cc1c2cc(Cl)c3ccccc3c2c[n+]2ccccc12`, for which the growth in the assay on NCI/ADR-RES ovarian is 87.2%; in the assay on T-47D breast, -27.4% (active); in the assay on BT-549 breast it was -6.2% (active); in the assay on MDA-MB-435 melanoma, 64.9%; with SW-620 colon, 50.7%; in the assay with MCF7 breast, 26.4%. Also, the growth in the assay on HCT-116 colon was 48.7%; in the assay on HCC-2998 colon it was 15.3%; in the assay with KM12 colon it was 39.7%.

As to `O=C1C=C2C(=CCOC2O)O1` (configuration not stated), the growth was 0.601% (active) in the assay with NCI/ADR-RES ovarian; 13.7% in the assay with T-47D breast; 52.8% with BT-549 breast; 5.62% (active) in the assay with MDA-MB-435 melanoma; -47.3% (active) in the assay with SW-620 colon; 13.3% in the assay with MCF7 breast. The growth with HCT-116 colon is -69.5% (active); with HCC-2998 colon, 93.3%; in the assay on KM12 colon, 20.5%.
